The campaign covered roughly 310,000 compounds. About 3,800 (1.2%) were called active.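 Rule for the calls: active = ratio B-score over 3 SD below the library mean, with starting fluorescence within 5 SD of its mean; inactive = the rest, inconclusive results apart.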 For the sample, actives were picked, then their nearest neighbours and some compounds at random.

For the assay, the target named is Potassium channel subfamily K member 9 (Homo sapiens) (UniProt Q9NPC2). Nature of the assay: blockers of human TASK-3 (KCNK9) channel – HEK293 cells, thallium flux, primary screen (AID 488922).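 For B-score: negative B-score means less thallium flux so channel inhibition.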 Particulars: HEK293 KCNK9, FluxOR thallium flux fluorescence, at 10 µM; stronger effect = lower value.
Potassium channel subfamily K member 9 (Homo sapiens), sequence (Q9NPC2 whole entry, looked up): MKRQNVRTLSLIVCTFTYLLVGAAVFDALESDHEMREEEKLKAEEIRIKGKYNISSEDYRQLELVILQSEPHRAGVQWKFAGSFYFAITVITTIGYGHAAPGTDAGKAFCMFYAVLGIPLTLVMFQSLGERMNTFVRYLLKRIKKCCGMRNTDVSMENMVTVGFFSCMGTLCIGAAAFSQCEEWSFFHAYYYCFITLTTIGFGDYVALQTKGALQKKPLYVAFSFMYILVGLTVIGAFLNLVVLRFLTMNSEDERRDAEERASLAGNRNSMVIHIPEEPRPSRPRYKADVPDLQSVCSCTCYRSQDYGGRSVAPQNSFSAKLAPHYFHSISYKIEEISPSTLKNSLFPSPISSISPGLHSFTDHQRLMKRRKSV
Turning to `Cc1cc(=O)[nH]c(Nc2cccc(Br)c2)n1`, the B-score result was “inactive”.
The result for `CS(=O)(=O)N(CC(=O)Nc1ccc(F)cc1)C1CCCCC1` reads “inactive”.
The result for `Fc1ccc2c(c1)C(c1cccnc1)=NNC(c1cccs1)=N2` reads “inactive”; that for `Cc1ccc(C2Nc3ccccc3C(=O)N2CCN2CCNC2=O)cc1` (stereo not drawn), “inactive”.
The result for `CCCNC(=O)CN(Cc1ccccc1F)S(=O)(=O)c1ccc(C)cc1` reads “inactive”; that for `Cc1cccc(NC(=O)CN2CCCN(S(=O)(=O)c3ccc(Br)s3)CC2)c1`, -14.6 (active).
`COc1cc(C(=S)N2CCOCC2)cc(OC)c1OC(=O)c1cc([N+](=O)[O-])cc([N+](=O)[O-])c1`: the B-score result was “inactive”.
As to `Cc1ccc(S(=O)(=O)N2CCN(C(=O)c3ccc(-n4cncn4)c([N+](=O)[O-])c3)CC2)cc1`, the B-score entry was “inactive”.
In the case of `CC1CCC2(CC1)NC(=O)N(CC(=O)c1cccn1C)C2=O` (stereo not drawn), the B-score result is “inactive”.
For the compound `CC(C)(C)n1nnnc1C(c1ccc(Cl)cc1)N1CCSCC1` (stereo not drawn), the B-score result was “inactive”.
The result for `CN1C(=O)/C(=C/C=C2\SCCN2C)OC1=S` reads “inactive”; that for `O=C(COc1ccc2c3c(c(=O)oc2c1)CCCC3)NCC(O)c1ccccc1` (stereo not drawn), “inactive”; that for `COc1ccc(NC(=O)C2CCC(CNC(=O)[C@@H]3Cc4ccccc4CN3)CC2)cc1` (stereo partly drawn), “inactive”.
The result for `O=C(OCC(=O)N(CCc1ccccc1)Cc1ccccc1)c1ccccc1[N+](=O)[O-]` reads -17.6 (active).
The result for `O=C(NCCc1ccc(Cl)cc1Cl)c1cc([N+](=O)[O-])c[nH]c1=O` reads “inactive”.
With `C[n+]1cc(-c2ccccc2)oc1-c1ccccc1`, the B-score result is “inactive”.
With `OCCCNc1nc(-c2ccccc2)c2cc(Cl)ccc2n1`, the B-score result was “inactive”.
With `COc1ccccc1C(=O)NCCn1cc(SCC(=O)NCc2ccco2)c2ccccc21`, the B-score entry was “inactive”.
With `O=C(CNC1CCCCC1)NCC1(c2ccccc2)CCCC1`, the B-score is -7.46 (active).
As to `CC(=O)Nc1ccc(S(=O)(=O)NC(C)C(=O)OCC(=O)NC2CCCC2)cc1` (stereo not drawn), the B-score result is “inactive”.
With `C=CCOc1ccc(/C=N/NC(=O)C(C)Sc2ccccn2)cc1OCC` (stereo not drawn), the B-score is -8.3 (active).
Regarding `CCOc1ccc(OCC(=O)Nc2c3c(nn2C(C)(C)C)CS(=O)(=O)C3)cc1`, the B-score result is “inactive”.
On to `C=CCN(N=Nc1cccc([N+](=O)[O-])c1)c1cccc([N+](=O)[O-])c1`, for which the B-score was -11.2 (active).
The result for `COc1ccccc1C1SCCN1C(=O)c1ccc([N+](=O)[O-])cc1` (stereo not drawn) reads “inactive”; that for `CCc1ccc(C(CNc2nc(C(F)(F)F)nc3ccccc23)N(C)C)cc1` (stereo not drawn), “inactive”.
As for `O=C(CN1CCN(c2ccc(F)cc2)CC1)Nc1ccccc1`, the B-score entry is “inactive”.
Consider `CCCCCC(O)c1cccc(OCc2ccc3ccccc3n2)c1` (stereo not drawn), for which the B-score is -16.3 (active).
The result for `O=C(OCCOCn1cc(Br)c(=O)[nH]c1=O)c1ccccc1` reads “inactive”.
As for `COc1ccccc1C(c1nnnn1CC1CCCO1)N1CCN(c2ccccc2)CC1` (stereo not drawn), the B-score entry is “inactive”.
The result for `CCOc1ccc(C(C)C)cc1S(=O)(=O)n1nc(C)cc1C` reads -10.1 (active).
The result for `COc1ccccc1C(=O)Nn1cnnc1` reads “inactive”; that for `COc1ccc(C(=O)NC2(C(F)(F)F)NC(=O)N(CCCc3ccccc3)C2=O)c(OC)c1OC` (stereo not drawn), “inactive”; that for `COc1ccccc1NC(=O)CSc1nc2sc3c(c2c(=O)n1-c1ccccc1)CCN(C)C3`, “inactive”.
In the case of `Cc1ccc(C(=O)Nc2ccc(C)c(S(=O)(=O)N(C)C)c2)s1`, the B-score entry is “inactive”.
The result for `CCc1ccc(NC(=O)Cn2nc(C)c([N+](=O)[O-])c2C)cc1` reads “inactive”; that for `CCCC(=O)Nc1ccccc1N1CCN(C(=O)c2ccccc2)CC1`, “inactive”.
`CC(C)(C)n1nnnc1C(c1cccs1)N(Cc1cccnc1)CC1CCCO1` (stereo not drawn): the B-score result is “inactive”.
The result for `CCNc1nc(-c2cc3ccccc3o2)cs1` reads “inactive”; that for `CCC(C)NC(=O)c1nn(C)c(=O)c2ccccc12` (stereo not drawn), “inactive”.
Regarding `O=C(c1ccc(F)cc1)N1CCC(C(=O)N2CCN(S(=O)(=O)c3ccccc3Br)CC2)CC1`, the B-score result was “inactive”.
The result for `Cc1cnc(NC(=O)c2ccccn2)s1` reads “inactive”.
The result for `CC(C)N(C(=O)CSc1nc(COc2ccccc2)nc2ccccc12)C(C)C` reads -17.1 (active); that for `Cc1ccc(S(=O)(=O)N(C)CC(=O)NCCc2c[nH]c3ccccc23)cc1`, “inactive”; that for `Cc1cc(C)cc(Oc2c(C(F)(F)F)oc3cc(OCC(=O)O)ccc3c2=O)c1`, “inactive”.
With `CCCn1c(CCNc2nc(-c3ccc(OC)cc3)cs2)nc2ccccc21`, the B-score result is “inactive”.
The result for `O=S(=O)(Nc1ccccc1Br)c1cccs1` reads “inactive”; that for `C=CCc1cc(S(=O)(=O)c2ccc(O)c(CC=C)c2)ccc1O`, -11.9 (active).
As to `O=C(COc1ccc(Cl)cc1Cl)NCCCNC(=O)c1cnccn1`, the B-score result is “inactive”.

The values are drawn from PubChem BioAssay AID488922 (Johns Hopkins Ion Channel Center, 2010).
